{"source": "PubChem BioAssay (NCI)", "note": "Values joined by “and” are separate entries in the source; they are usually repeats but may differ in a detail not shown here. Equal values may be shown once. About 83,000 compounds went through this panel and 20% of them were active in at least one assay; those are over-represented in the sample as a whole.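 Compound tested at a single concentration for 48 hours in 96-well plates; a percent growth value below 10 was scored as active.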 Active and inactive are the calls of the source.", "data": [{"tested_on": "HL-60(TB) leukemia", "test": "NCI-60 one-dose screen, 48 h (100 = growth as untreated, 0 = no growth, -100 = all killed)", "conditions": "10 µM unless noted", "values": [{"smiles": "COc1ccc(C2NCCc3c2[nH]c2ccccc32)cc1CN1CCN(c2ccc(F)cc2)CC1", "note": "(stereo not given)", "growth": "24.7% (inactive)"}, {"smiles": "CCNC(=O)CCCCC(=O)c1c(C)[nH]c(/C=C2\\N=C(c3ccc[nH]3)C=C2OC)c1C", "growth": "66.9% (inactive)"}, {"smiles": "CCCCCOc1ccc(/C=N/Nc2cc(C)nc3ccc(Br)cc23)cc1", "growth": "-2.49% (active)"}, {"smiles": "S=c1ssnc1-c1ccccn1", "growth": "-43.5% (active)"}, {"smiles": "O=C1C2=C(C(=O)c3ccccc31)C(O)(S(=O)(=O)O)C(O)(S(=O)(=O)O)C1N=CC=CC21", "note": "(stereo not given)", "growth": "28.7% (inactive) and 31.4% (inactive)"}, {"smiles": "N#CC1C(C#N)C2c3ccccc3C=CN2C1C(=O)c1ccc(Br)cc1", "note": "(stereo not given)", "growth": "101% (inactive)"}, {"smiles": "CC(C)NCCCNC1=C(Cl)C(=O)c2ccccc2C1=O", "growth": "11.5% (inactive)"}, {"smiles": "COc1cc2ccccc2cc1C(=O)NC(=S)Nc1ccc(-c2nc3ccccc3[nH]2)cc1", "growth": "106% (inactive)"}, {"smiles": "Cc1cc(O)c2c(c1)C[C@H]1[C@@H]3CC[C@H]4CC(=O)CC[C@]4(C)[C@H]3CC(=O)[C@]21C", "growth": "73.9% (inactive)"}, {"smiles": "COc1ccc2c(Nc3ccc(NS(C)(=O)=O)cc3)c3ccccc3nc2c1", "growth": "-8.29% (active)"}, {"smiles": "CC(CCc1ccc(Cl)c(Cl)c1)NCc1ccc(C(C)(C)C)cc1", "note": "(stereo not given)", "growth": "46.2% (inactive)"}, {"smiles": "Nc1c(C(=O)Nc2cccc(F)c2)sc2nc3c(cc12)C(=O)CCC3", "growth": "31.2% (inactive)"}, {"smiles": "O=C1c2ccccc2C(=O)N1OCc1ccccc1", "growth": "94.2% (inactive)"}, {"smiles": "CCOC(=O)C1OC2(CCCC2)OC1C(=O)OCC", "note": "(stereo not given)", "growth": "87.4% (inactive)"}, {"smiles": "COC(=O)c1ccc2c(c1)C(=O)c1c-2n(CCCN)c(=O)c2cc([N+](=O)[O-])ccc12", "growth": "-85.9% (active)"}, {"smiles": "C[C@@H](C(=O)NCCCC#Cc1cnc(Nc2ccc(C#N)cc2)nc1NC1CC1)N(C)C(=O)/C=C/CN(C)C", "growth": "42.6% (inactive)"}, {"smiles": "Nc1ncnc2c1ccn2-c1cccc(NC(=O)c2cccc(C(F)(F)F)c2)c1", "growth": "104% (inactive)"}, {"smiles": "CC(C)(C)CC1(C)NC(=O)NC1=O", "note": "(stereo not given)", "growth": "114% (inactive)"}, {"smiles": "Cc1ccc(/C=C2\\CN(C(=O)OC(C)(C)C)C/C(=C\\c3ccc(C)cc3)C2=O)cc1", "growth": "41.9% (inactive)"}, {"smiles": "OCCNCCCOc1ccc2ncnc(Nc3ccc(Oc4cccc(C(F)(F)F)c4)c(Cl)c3)c2c1", "growth": "-31.3% (active)"}, {"smiles": "CCCCCCCCCCCCCCCC(=O)N1CCN(C)CC1", "growth": "47.3% (inactive)"}, {"smiles": "CC/C=C\\C[C@H]1C/C=C2/C(=O)C=C[C@@H]2C/C=C\\CCCC(=O)O1", "growth": "-27.2% (active)"}, {"smiles": "c1ccc(CNc2nc(Nc3ccc(-c4nc5ccccc5[nH]4)cc3)c3cn[nH]c3n2)cc1", "growth": "-4.71% (active)"}, {"smiles": "Cc1ccc2nc(C)c(-c3nnc(SCc4ccc(C#N)cc4)o3)n2c1", "growth": "111% (inactive)"}, {"smiles": "CCN1C(=O)N(CC)C2C1NN=c1s/c(=C\\c3cccc([N+](=O)[O-])c3)c(=O)n12", "note": "(stereo not given)", "growth": "-37.1% (active)"}, {"smiles": "COc1ccc2c(c1)C(=O)/C(=C/c1cccc(OCC(=O)Nc3nc(C)c(C)s3)c1)O2", "growth": "-79.3% (active)"}, {"smiles": "COc1ccc2nc3cc(Cl)ccc3c(N)c2c1", "growth": "-71.6% (active)"}, {"smiles": "COc1ccc(NC(=O)C2c3ccccc3C(=O)N(CC(C)C)C2c2cccs2)cc1", "note": "(stereo not given)", "growth": "90% (inactive)"}, {"smiles": "COCCn1c(-c2csc(-c3cn(C)c4ccc(OC)cc34)n2)cc2cccnc21", "growth": "55.8% (inactive)"}, {"smiles": "COc1cc([C@@H]2c3cc4c(cc3[C@H](O)[C@H]3COC(=O)[C@@H]23)OCO4)cc(OC)c1OC", "growth": "-34.9% (active) and -61% (active)"}, {"smiles": "CCOc1ccc(-c2nonc2NC(=O)c2cccc(C)c2)cc1OCC", "growth": "73% (inactive)"}, {"smiles": "COc1ccc(C2C(C#N)=C(N)Oc3c2ccc2ccccc32)cc1", "note": "(stereo not given)", "growth": "22.9% (inactive)"}, {"smiles": "O=[N+]([O-])c1cnc(Sc2ccncn2)c([N+](=O)[O-])c1", "growth": "11.3% (inactive)"}, {"smiles": "COC(=O)CCC(=O)c1ccccc1", "growth": "94.7% (inactive)"}, {"smiles": "NS(=O)(=O)c1ccc(C2C3=C(CCCC3=O)OC3=C2C(=O)c2ccccc2C3=O)cc1", "note": "(stereo not given)", "growth": "-40.5% (active)"}, {"smiles": "c1coc(-c2c3ccc(=[N+]4CCCCC4)cc-3oc3cc(N4CCCCC4)ccc23)c1", "growth": "-57.5% (active)"}, {"smiles": "OCc1cccc(-c2ccc3ncc(-c4nc(NC5CC5)ncc4F)n3c2)c1", "growth": "-62% (active)"}, {"smiles": "Oc1c(Cl)cc(Cl)c(Cl)c1CNCCNCc1c(O)c(Cl)cc(Cl)c1Cl", "growth": "-10.5% (active)"}, {"smiles": "C=C1C(=O)O[C@H]2[C@H]1CC/C(COC(=O)CCC(=O)NCCOCCOCC(=O)Nc1ccc(OC)c(C(N)=O)c1O)=C\\CC[C@@]1(C)O[C@@H]21", "growth": "65.3% (inactive)"}, {"smiles": "Brc1ccc(-n2cc(-c3nn[nH]n3)c(-c3cccs3)n2)cc1", "growth": "104% (inactive)"}]}]}
